Reference: PubChem BioAssay
The source made the active and inactive calls. Unless noted, how the calls were made is not given here.

Columns and labels:
[1] = A549 cell viability effects, profiling panel, calcein-AM fluorescence, 48 h, basal (AID 1162); settings: higher = more signal; further: test concentration not given here
[2] = adipocyte viability effects, profiling panel, cell-based, 3T3-L1 adipocytes, calcein-AM fluorescence, 48 h, basal (AID 1163); settings: 3T3-L1 adipocytes viability, higher = more signal; further: test concentration not given here
[3] = HepG2 cell viability effects, profiling panel, calcein-AM fluorescence, 48 h, basal (AID 1164); settings: higher = more signal; further: test concentration not given here
[4] = MM1S cell viability effects, profiling panel, calcein-AM fluorescence, 48 h, basal (AID 1165); settings: higher = more signal;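 further: viability of MM1S multiple myeloma cells under basal unstimulated conditions; test concentration not given here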
[5] = basal RPMI8226 viability, no added stimulus, profiling panel, cell-based, calcein-AM fluorescence, 48 h, PK04 Diversity Set (AID 1166); settings: RPMI8226 myeloma viability, higher = more signal;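 further: cells grown under basal conditions without added stimulus; test concentration not given here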
[6] = basal HepG2 mitochondrial membrane potential changes, profiling panel, cell-based, JC-1 fluorescence, 24 h, 100 nL compound (AID 1167); settings: higher = more signal; further: test concentration not given here
[7] = basal 3T3-L1 adipocyte mitochondrial potential changes, profiling panel, cell-based, JC-1 fluorescence, 3T3-L1 adipocytes, 24 h, 100 nL compound (AID 1168); settings: JC-1 mitochondrial fluorescence, higher = more signal, called active from +8 up or from −8 down; further: test concentration not given here
[8] = basal RPMI8226 mitochondrial membrane potential changes, profiling panel, cell-based, JC-1 fluorescence, 24 h, 100 nL compound (AID 1169); settings: RPMI8226 myeloma, JC-1 mitochondrial potential fluorescence, higher = more signal; further: test concentration not given here
[9] = basal MM1S mitochondrial membrane potential changes, profiling panel, cell-based, JC-1 fluorescence, 24 h, 100 nL compound (AID 1170); settings: higher = more signal; further: test concentration not given here
[10] = A549 lung cancer cell viability effects, profiling panel, resazurin fluorescence, 24 h, PK04 Diversity Set (AID 1171); settings: higher = more signal, called active from +8 up or from −8 down; further: test concentration not given here
[11] = HepG2 liver cancer cell viability effects, profiling panel, resazurin fluorescence, 24 h, PK04 Diversity Set (AID 1172); settings: higher = more signal; further: test concentration not given here
[12] = basal S. cerevisiae growth modulation, no modifier, primary screen, OD600, strain BY4716, 24 h, basal condition (AID 1173); settings: OD600, 24 h, higher = more signal, called active from +8 up or from −8 down
[13] = MM1S myeloma cell viability, profiling panel, resazurin fluorescence, basal, 24 h, PK04 Diversity Set (AID 1174); settings: higher = more signal, called active from +8 up or from −8 down;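 further: MM1S multiple myeloma cell line; test concentration not given here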
[14] = target: Dihydroorotate dehydrogenase (quinone), mitochondrial (Plasmodium falciparum (isolate 3D7)) (UniProt Q08210); experiment: PfDHODH enzyme inhibitors, primary screen, biochemical, C-terminal His tag, absorbance 600 nm (AID 1175); settings: DCIP absorbance 600 nm, higher = more signal, called active from +8 up or from −8 down;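 further: recombinant parasite enzyme with a five histidine tag at its C terminus; test concentration not given here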
[15] = P. aeruginosa biofilm formation inhibitors, primary screen, strain PAO1, LB-PBS medium, absorbance 600 nm (AID 1176); further: test concentration not given here; settings: P. aeruginosa PAO1 growth/biofilm, A600, 12 h; higher = more signal
[16] = S. cerevisiae RM11-1a growth modifiers, primary screen, strain RM11-1a, OD600, basal, 24 h (AID 1177); settings: OD600, 24 h, higher = more signal, called active from +8 up or from −8 down;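 further: cultures grown under basal conditions with no added stressor; test concentration not given here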
[17] = E. coli acrAB mutant growth effects, primary screen, E. coli filamentation inducers, strain DRC39, OD650, 24 h (AID 1178); settings: higher = more signal, called active from +8 up or from −8 down;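 further: growth measured as culture turbidity by optical density at 650 nm; test concentration not given here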
[18] = E. coli acrAB mutant growth effects, primary screen, E. coli filamentation inducers, strain DRC39, OD650, 48 h (AID 1179);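 further: screen aims at cell division blockers that make cells filament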; settings: E. coli DRC39 delta-acrAB growth, higher = more signal, called active from +8 up or from −8 down
[19] = RPMI8226 myeloma cell viability, profiling panel, resazurin fluorescence, basal, 24 h, PK04 Diversity Set (AID 1180); settings: higher = more signal;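 further: RPMI8826 multiple myeloma cell line at 5000 cells per well; test concentration not given here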
[20] = target: E3 ubiquitin-protein ligase XIAP (Homo sapiens) (UniProt P98170); experiment: XIAP binders, primary screen, biophysical, small-molecule microarray, fluorescence 635 nm (AID 1181); settings: small-molecule microarray binding, higher = more signal;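 further: score merges 667 nm emission and signal to noise over triplicate slides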
Chain of E3 ubiquitin-protein ligase XIAP (Homo sapiens) (P98170 whole entry, looked up): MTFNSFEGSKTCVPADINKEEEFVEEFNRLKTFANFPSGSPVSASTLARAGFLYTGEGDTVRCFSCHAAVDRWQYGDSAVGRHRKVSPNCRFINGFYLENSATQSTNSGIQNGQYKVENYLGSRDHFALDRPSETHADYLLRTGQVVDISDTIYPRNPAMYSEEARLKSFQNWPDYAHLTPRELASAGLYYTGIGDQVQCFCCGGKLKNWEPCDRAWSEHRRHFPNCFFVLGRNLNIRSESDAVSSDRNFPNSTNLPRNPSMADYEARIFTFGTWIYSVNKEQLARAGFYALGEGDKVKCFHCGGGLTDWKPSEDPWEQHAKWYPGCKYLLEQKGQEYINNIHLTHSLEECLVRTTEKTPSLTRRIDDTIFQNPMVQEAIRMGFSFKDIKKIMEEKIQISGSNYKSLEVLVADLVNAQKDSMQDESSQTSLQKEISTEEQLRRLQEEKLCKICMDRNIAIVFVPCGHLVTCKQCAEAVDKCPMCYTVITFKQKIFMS

Chain of Dihydroorotate dehydrogenase (quinone), mitochondrial (Plasmodium falciparum (isolate 3D7)) (Q08210 whole entry, looked up): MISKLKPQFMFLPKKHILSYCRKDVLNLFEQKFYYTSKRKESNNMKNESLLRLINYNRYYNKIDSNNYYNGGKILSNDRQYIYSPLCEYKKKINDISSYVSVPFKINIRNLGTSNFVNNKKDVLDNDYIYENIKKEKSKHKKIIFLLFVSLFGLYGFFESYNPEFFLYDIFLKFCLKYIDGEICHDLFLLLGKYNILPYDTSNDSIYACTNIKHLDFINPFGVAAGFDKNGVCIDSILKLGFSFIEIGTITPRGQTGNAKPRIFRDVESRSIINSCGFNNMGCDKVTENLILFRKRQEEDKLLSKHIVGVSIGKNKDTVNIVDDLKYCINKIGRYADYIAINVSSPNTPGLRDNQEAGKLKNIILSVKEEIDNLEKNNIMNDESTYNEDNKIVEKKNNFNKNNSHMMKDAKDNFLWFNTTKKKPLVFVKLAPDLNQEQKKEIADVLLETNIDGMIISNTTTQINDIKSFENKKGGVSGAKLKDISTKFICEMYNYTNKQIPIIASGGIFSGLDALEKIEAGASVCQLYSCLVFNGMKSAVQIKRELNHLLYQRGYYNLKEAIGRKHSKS

| SMILES | z-score [1] | z-score [2] | z-score [3] | z-score [4] | z-score [5] | z-score [6] | z-score [7] | z-score [8] | z-score [9] | z-score [10] | z-score [11] | z-score [12] | z-score [13] | composite z-score [14] | z-score [15] | z-score [16] | z-score [17] | z-score [18] | z-score [19] | composite z-score [20] |
| --- | --- | --- | --- | --- | --- | --- | --- | --- | --- | --- | --- | --- | --- | --- | --- | --- | --- | --- | --- | --- |
| O=C1O[C@@H](c2ccccc2)[C@@H](c2ccccc2)N2[C@@H](c3ccc(OCCO)cc3)[C@]3(C(=O)Nc4ccc(C#CC5(O)CCCCCC5)cc43)[C@@H](C(=O)O)[C@H]12 | 0.942 | 0.297 | 1.36 | 0.213 | 0.342 | -0.969 | -0.448 (inactive) | -0.169 | 0.0439 | 1.12 (inactive) | -0.253 | -0.431 (inactive) | 1.12 (inactive) | -2.17 (inactive) | 1.27 (inactive) | 3.11 (inactive) | 0.876 (inactive) | 1.06 (inactive) | -0.121 | -0.148 |
| COc1cc(C(O)C2C=CC3C(=O)N(c4ccccc4)C(=O)C3N2Nc2ccccc2)cc(OC)c1OC (stereo not given) | -0.591 | -1.66 | -0.342 | 0.294 | -0.0482 | -2.43 | -1.22 (inactive) | -0.953 | -0.116 | -0.427 (inactive) | -0.945 | -7.58 (inactive) | -0.191 (inactive) | 0.484 (inactive) | 1.11 (inactive) | 0.499 (inactive) | -0.393 (inactive) | -0.433 (inactive) | -0.977 | 0.0845 |
| NC(=O)NCC#Cc1ccc2c(c1)[C@]1(C(=O)N2)[C@H](c2ccc(OCCO)cc2)N2[C@H](c3ccccc3)[C@H](c3ccccc3)OC(=O)[C@H]2[C@@H]1C(=O)O | -0.295 | 1.09 | -0.21 | -1.9 | 0.111 | -1.9 | -0.469 (inactive) | -0.278 | -1.08 | 0.253 (inactive) | -0.983 | -0.434 (inactive) | 0.117 (inactive) | -0.996 (inactive) | 1.01 (inactive) | -0.264 (inactive) | 0.427 (inactive) | -0.533 (inactive) | 0.15 | -0.0013 |
| O=C1C2C=CC(C(O)C3CCCCC3)N(n3cnnc3)C2C(=O)N1Cc1ccccc1 (stereo not given) | -0.916 | 0.379 | -0.611 | -0.453 | -0.441 | -0.37 | -2.27 (inactive) | -0.0098 | -1.04 | 0.714 (inactive) | -0.308 | 0.161 (inactive) | -0.196 (inactive) | -0.016 (inactive) | 0.561 (inactive) | -0.618 (inactive) | 0.386 (inactive) | 1.01 (inactive) | -0.513 | -0.0535 |
| COC(=O)[C@H](Cc1ccc(O)cc1)N[C@@H](/C=C/C1CC1)[C@H](O)Cc1ccccc1 | -0.0547 | -1.21 | 0.192 | -1.69 | -0.192 | -1.82 | -0.177 (inactive) | -0.512 | -1.01 | 0.0243 (inactive) | -0.752 | -3.58 (inactive) | -0.163 (inactive) | -0.23 (inactive) | -0.459 (inactive) | 0.0871 (inactive) | -0.396 (inactive) | -0.571 (inactive) | 0.177 | 0.85 |
| CCCc1cc2c(n1CCc1ccc(Cl)cc1)C(C)C1CN(C(=O)c3ccccc3)C(C)(C(=O)OC)C21 (stereo not given) | -1.7 | 1.33 | -0.534 | -3.25 | -4.74 | 4.02 | -1 (inactive) | -0.78 | -1.19 | -1.94 (inactive) | -1.19 | 0.736 (inactive) | -2.85 (inactive) | -0.823 (inactive) | 0.659 (inactive) | 1.09 (inactive) | -1.34 (inactive) | -1.33 (inactive) | -1.98 | 0.527 |
| COc1ccc([Si](C)(C)[C@@H]2[C@@H](CC(=O)N3Cc4ccccc4C[C@H]3CO)O[C@]3(C(=O)N(Cc4cccc(N5CCOC5=O)c4)c4ccccc43)[C@H]2C)cc1 | -1.43 | 1.69 | -0.443 | -2.51 | -3.32 | -0.0282 | 0.192 (inactive) | -1.16 | -1.01 | -2.45 (inactive) | -1.02 | -0.238 (inactive) | -2.17 (inactive) | 0.314 (inactive) | 0.79 (inactive) | 1.64 (inactive) | -0.742 (inactive) | -0.655 (inactive) | -2.05 | -0.13 |
| O=C1O[C@H](c2ccccc2)[C@H](c2ccccc2)N2[C@H]1[C@@H](C(=O)O)[C@]1(C(=O)Nc3ccc(C#CCCO)cc31)[C@H]2c1ccc(OCCO)cc1 | 0.616 | 1 | 0.461 | -0.963 | 0.926 | -0.76 | -0.138 (inactive) | 0.489 | 0.492 | 0.367 (inactive) | 0.174 | -0.829 (inactive) | 0.686 (inactive) | -1.01 (inactive) | 0.967 (inactive) | 0.159 (inactive) | 0.312 (inactive) | 0.471 (inactive) | 0.68 | -0.177 |
| CCOC(=O)C[C@H]1[C@H](OC(=O)c2ccccc2-c2ccccc2)[C@@H](NC(=O)c2ccc3ccccc3c2)c2cc(OCCCO)ccc2N1C(=O)Cc1ccc(OC)cc1 | 0.0867 | 0.152 | 0.278 | 0.306 | -0.543 | -0.175 | 0.367 (inactive) | -0.49 | 0.0571 | -0.439 (inactive) | -0.397 | 0.118 (inactive) | -0.142 (inactive) | -0.0597 (inactive) | -0.283 (inactive) | -0.899 (inactive) | -0.516 (inactive) | -0.404 (inactive) | -0.0439 | 0.0711 |
